The experiment deals with Rolipram. Description: off-target receptor, channel and CYP panel, profiling panel, selectivity assay for S1P3 agonist project, biochemical, Ricerca HitProfilingScreen, CYP450 (AID 540351). The note with it: Ricerca receptor/enzyme binding panel plus CYP450, at 30 µM, active compounds read high.

A number with no mark means an inactive call. No rule for the calls is given here.

The inhibition is the percentage by which the read-out fell short of the control. For the molecule `O=C(c1cc(C2CC2)on1)N(C1CCCCC1)C1CCCCC1`, the inhibition was 18%.

For the origin of these results see PubChem BioAssay AID540351 (The Scripps Research Institute Molecular Screening Center, 2011).
